Inconclusive results are not listed. The source made the active and inactive calls. Calls come from the whole dose curve; as a rule, active = well fitted activation curve with a large enough effect; inconclusive = small, poorly fitted or top-dose-only effect; inactive = no such curve, though single readings can be large or run the other way.
Experiment: FLuc inhibitory activity for the follow-up compounds in a cell-based assay to assess the activity of miR-21
Conditions: HeLa miR-21-FLuc reporter, luciferase luminescence, 48 h; series mostly up to 38.3 µM
Text: NCGC Assay Overview: Firefly (Photinus pyralis) luciferase is one of the most commonly used transcriptional reporters. It is considered one of the more dynamically responsive reporters - that is, responsive to changes in reporter transcription - as it requires no post-translational modifications and is enzymatically active directly after protein synthesis (Wood, 1998). With no endogenous expression in mammalian cells and without the requirement of external excitation, it offers very little background signal, thus generally providing excellent signal to background for most assays. Previous profiling work to determine the prevalence of compounds that affect FLuc enzymatic activity (PubChem AID 411) identified that ~3% of the MLSMR library (then at ~72K) inhibited FLuc (Auld et al., 2008). […] Of the compounds identified in this profile that inhibited FLuc, 151 compounds were selected for further analysis, in an effort to better understand their mode of inhibiting FLuc. The assay described here was to determine the activity of the compounds in a cell-based firefly luciferase reporter gene assay originally designed to identify antagonists of miR-21. Compounds that inhibit miR-21 or compounds that stabilize FLuc intracellularly are identified as active compounds in the assay.
NCGC Assay Protocol Summary: Reagents: In-house detection reagent: 300mM Tris-HCl, 300mM Trizma base, 300mM MgCl, 1% Triton-X100, 5mM DTT, 500uM Coenzyme A trilithium salt (Sigma #C3019),450uM ATP (Sigma #A7699), 1mM D-luciferin sodium salt monohydrate (Biosynth #L8240) HeLa cells stably expressing firefly luciferase (FLuc) under the control of a CMV promoter (upstream) and a miR-21 binding sequence directly downstream of the gene. These cells endogenously express miR-21. Control compounds used were two known firefly luciferase inhibitors (3-(5-(3-chlorophenyl)-1,2,4-oxadiazol-3-yl)benzoic acid and 5-(2-fluorophenyl)-3-phenyl-1,2,4-oxadiazole), and DMSO. Assay Summary: 6uL of HeLa miR-21-FLuc cells in assay buffer (DMEM, Invitrogen #21063-029; 10% FBS, HyClone #SH30071.03) were dispensed at 2000cells/well (3.3 x 10^5 cells/mL) into Greiner solid-white TC-treated 1536-well plates using a Multidrop Combi (Thermo Fisher Scientific). Plates were incubated for one hour at 37 degree Celsius, 95% humidity, 5% CO2. These assay plates were then treated with 23nL of compound or DMSO using a Kalypsys pin tool, which allows for delivery of a 12-point titration of each compound to the assay plate, with a final compound concentration ranging from approximately ~38uM to 0.2nM. Assay plates were then incubated for 48 hours. After incubation, plates were allowed to come to RT for one hour prior to delivery of 3uL of 3X luciferase detection reagent. After a 15 minute incubation to allow for cell lysis, luciferase activity was measured using a ViewLux CCD imager (PerkinElmer), with an average exposure time of 2-12 seconds.

Compound | Potency
CN=c1scc(-c2ccccc2F)n1/N=C/c1ccc[nH]1 | inactive
CCOc1ccc(C(=O)Nc2ccccc2C(=O)O)cc1 | 1.13 µM (active)
O=C(O)c1cccc(NC(=O)c2ccc(Cl)c(S(=O)(=O)N3CCCCCC3)c2)c1 | 0.634 µM (active)
O=C(O)c1ccc(NC(=O)c2cccc(C(=O)Nc3ccc(C(=O)O)cc3)c2)cc1 | inactive
CCOc1c(Cl)cc(C(=O)Nc2ccccc2C(=O)O)cc1Cl | 5.04 µM (active)
O=C(Nc1ccccc1-c1nc2ccccc2s1)c1ccc(Br)o1 | 22.5 µM (active)
CCCC(=O)Nc1nc2ccc(OCC)cc2s1 | 2.83 µM (active)
COc1ccc(NS(=O)(=O)c2cccc(C(=O)Nc3ccccc3C(=O)O)c2)cc1 | inactive
Cc1ccc2sc(-c3ccc(NC(=O)c4cc(-n5cnnc5)ccc4Cl)cc3)nc2c1 | 1.79 µM (active)
COc1ccc(-c2cccc(C(=O)Nc3cccc(C(=O)O)c3)c2)cc1 | 4.49 µM (active)
Cc1cccc(C(=O)Nc2ccc(-c3nc4ccccc4s3)cc2Cl)c1 | 12.6 µM (active)
O=C(Nc1ccccc1C(=O)O)c1cccc(C(=O)Nc2ccccc2C(=O)O)c1 | inactive
O=C(Cc1ccccc1)Nc1ccccc1C(=O)Nc1ccc(C(=O)O)cc1 | inactive
O=C(O)c1cccc(NC(=O)c2cccc(S(=O)(=O)Nc3cccc(F)c3)c2)c1 | inactive
O=C(Nc1ccccc1C(=O)O)c1cccc(NC(=O)c2ccccc2Br)c1 | inactive
Cc1ccc(S(=O)(=O)N2CCN(C(=O)c3ccccc3-c3nc4ccccc4s3)CC2)c(C)c1 | 20 µM (active)
CC(=O)Oc1ccc(C(=O)Nc2ccccc2C(=O)Nc2cccc(C(=O)O)c2)cc1 | inactive
COc1c(C)cccc1C(=O)Nc1ccc(-c2nc3ccccc3s2)c(Cl)c1 | 22.5 µM (active)
CCOc1ccc2nc(NC(=O)c3cc([N+](=O)[O-])ccc3N3CCOCC3)sc2c1 | 5.04 µM (active)
COc1ccc2nc(NC(=O)c3cccc(S(=O)(=O)N4CCOCC4)c3)sc2c1 | 7.11 µM (active)

Compound | Potency
Nc1cccc(-c2nc3ccc(N)cc3s2)c1 | 1.79 µM (active)
Nc1ccc2nc(-c3ccc(O)cc3)sc2c1 | 0.4 µM (active)
O=C(COC(=O)c1ccccc1[N+](=O)[O-])c1ccc2c(c1)OCO2 | 5.04 µM (active)
COc1cccc(OC)c1C(=O)Nc1cccc(C(=O)Nc2cccc(C(=O)O)c2)c1 | inactive
Nc1ccc(-c2nc3cc(N)ccc3s2)cc1 | 2.25 µM (active)
Cc1ccc(C(=O)Nc2ccc(C(=O)O)cc2)cc1S(=O)(=O)Nc1ccccc1 | inactive
COc1ccc2nc(NC(=O)c3cccs3)sc2c1 | 10 µM (active)
O=C(Nc1c(Cl)cc(Cl)cc1-c1nc2ccccc2s1)c1ccc(Br)o1 | 12.6 µM (active)
Cc1ccc(C(=O)Nc2cccc(C(=O)O)c2)cc1 | 0.126 µM (active)
O=C(Nc1ccccc1C(=O)O)c1cc(S(=O)(=O)Nc2ccccc2)ccc1Cl | inactive
O=C(Nc1ccccc1C(=O)O)c1ccc(NC(=O)C2CC2)cc1 | inactive
Cn1c(N/N=C/c2cc3ccccc3nc2Cl)nc2ccccc21 | 0.711 µM (active)
COc1cc(OC)cc(C(=O)Nc2ccc(-c3nc4ccccc4s3)c(C)c2)c1 | 11.3 µM (active)
COc1cccc(-c2nc3ccccc3s2)c1 | 0.252 µM (active)
COc1ccc2nc(NC(=O)c3cnccn3)sc2c1 | 0.2 µM (active)
CCn1c(C)nc2cc(-c3nc4n(n3)Cc3ccccc3-4)ccc21 | 0.1 µM (active)
Cc1ccc(C(=O)Nc2ccccc2C(=O)O)cc1S(=O)(=O)N1CCCCCC1 | 2.83 µM (active)
CC(C)c1ccc(C(=O)Nc2ccc(-c3nc4ccccc4s3)c(Cl)c2)cc1 | 7.98 µM (active)
CCOc1ccc2nc(NC(=O)c3cccnc3)sc2c1 | 1.13 µM (active)
Cc1c(NC(=O)C(C)(C)C)cccc1-c1nc2ccccc2s1 | 10 µM (active)
